The results in this text go back to PubChem BioAssay (NCI).

Holding throughout (assay): NCI-60 one-dose screen, 48 h (100 = growth as untreated, 0 = no growth, -100 = all killed)
What all share (conditions): 10 µM unless noted

The subject of assay [1] is T-47D breast.
For assay [2], the system named is BT-549 breast.
The test system of assay [3] is MDA-MB-435 melanoma.
For assay [4], the system named is SW-620 colon.
For assay [5], the system named is MCF7 breast.
Assay [6] relates to HCT-116 colon.
The test system of assay [7] is HCC-2998 colon.
Assay [8] concerns KM12 colon.

Compounds without any hit were thinned out: in the full panel of roughly 83,000, 20% have a hit.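 The endpoint reported here, percent growth, reads 100 for growth as untreated, 0 for no net growth and -100 for all cells dead.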 Values without a mark were called inactive. Calls of active or inactive are those of the source. How the source made its calls: active means growth percent below 10; inactive means the rest.

`COC1=CC(c2ccc[nH]2)=N/C1=C\c1[nH]c(C)c(CC(=O)OCc2ccccc2)c1C`: the growth is -28.6% (active) in assay [1]; -1.22% (active) in assay [2]; -21.3% (active) in assay [3]; -6.46% (active) in assay [4]; 4.14% (active) in assay [5]; -35% (active) in assay [6]. In addition, the growth in assay [7] is 13.4%; in assay [8] it was -9.28% (active).
With `Nc1c(C(=O)Nc2ccccn2)sc2nc3c(cc12)C(O)CCC3` (stereo not given), the growth in assay [1] is 15%; in assay [2], 58.2%; in assay [3], -44.6% (active); in assay [4], 21.8%; in assay [5], 13.2%; in assay [6], 30.5%. Moreover, the values for the growth in assay [7] and in assay [8] were 70.7% and 18.3%, respectively.
Consider `CC(C)CCSc1nc(Nc2ccccc2)c(C#N)c(-c2ccccc2)n1`, for which the growth in assay [1] is 58.3%; in assay [2], 62.1%; in assay [3] it was 94%; in assay [4] it was 56.9%; in assay [5] it was 45.6%; in assay [6], 27.5%. For the same compound, the growth in assay [7] was 46.3%; in assay [8], 89.9%.
Consider `O=C1Nc2ccc(F)cc2/C1=C\c1nc(-c2ccccc2F)n2ccccc12`, for which the growth is 88% in assay [1]; 102% in assay [2]; 101% in assay [3]; 44.9% in assay [4]; 47.9% in assay [5]; 44.2% in assay [6]. The growth in assay [7] was 100%; in assay [8], 97.2%.
On to `COc1ccc(Cn2cc(C(=O)N=Nc3c(O)[nH]c4c(Cl)cccc34)nn2)cc1`, for which the growth in assay [1] is 100%; in assay [2] it was 111%; in assay [3], 101%; in assay [4], 99.7%; in assay [5], 84.3%; in assay [6] it was 91.6%. Moreover, the growth in assay [7] is 99.3%; in assay [8], 107%.
With `Cc1ccccc1OCC(O)COc1ccccc1C`, the growth in assay [1] was 88.7%; in assay [2], 79.4%; in assay [3] it was 94.6%; in assay [4], 103%; in assay [5], 90.7%; in assay [6], 103%. Further, the values for the growth in assay [7] and in assay [8] were 573% and 103%, respectively.
Take `CCCNc1nc2ccccc2c2c(=O)c3cccc(Cl)c3sc12`: the growth in assay [1] was 51.8%; in assay [2], 99%; in assay [3], 101%; in assay [4] it was 97.8%; in assay [5], 31.2%; in assay [6], 72.4%. For the same compound, the growth is 103% in assay [7] and 90.4% in assay [8].
Regarding `O=C1c2cc3c(cc2-c2c1c1ccc(Cl)cc1c(=O)n2C[C@H](O)CO)OCO3`, the growth is -6.44% (active) in assay [1]; 1.39% (active) in assay [2]; -59.7% (active) in assay [3]; -4.07% (active) in assay [4]; -1.79% (active) in assay [5]; -25.6% (active) in assay [6]. Also, the values for the growth in assay [7] and in assay [8] were 4.32% (active) and -14.4% (active), respectively.
Regarding `CC1O[C@@H]2C[C@@](O)([C@H]1O)n1c3ccccc3c3c4c(c5c6ccccc6n2c5c31)C(=O)NC4=O` (stereo not given in full), the growth in assay [1] is 8.92% (active); in assay [2], 36.3%; in assay [3], 43.1%; in assay [4], 35.4%; in assay [5] it was 22.3%; in assay [6], 15.6%. The growth is 73.4% in assay [7] and 22.8% in assay [8].
On to `C[C@@H](CO)[C@@H]1CC[C@]2(C(=O)N3CCN(C)CC3)CC[C@]3(C)[C@H](CC[C@@H]4[C@@]5(C)CC[C@H](O)C(C)(C)[C@@H]5CC[C@]43C)[C@@H]12`, for which the growth is 76.7% in assay [1]; 75.8% in assay [2]; 75.8% in assay [3]; 51.5% in assay [4]; 42.1% in assay [5]; 16.7% in assay [6]. Further, the growth was 105% in assay [7] and 86% in assay [8].
`Cc1ccc(-c2nc(C#N)c(S(=O)(=O)NCCO)o2)cc1`: the growth in assay [1] was 43.1%; in assay [2], 64.7%; in assay [3], 68.5%; in assay [4], 33.8%; in assay [5] it was 37.9%; in assay [6], 51.6%. The growth in assay [7] was 98.1%; in assay [8], 88%.
Consider `COC(=O)C1=C(C)NC(C)=C(C(=O)OCC(C)C)C1c1ccccc1[N+](=O)[O-]` (stereo not given), for which the growth in assay [1] is 56.1%; in assay [2] it was 59.5%; in assay [3] it was 54.8%; in assay [4] it was 29.4%; in assay [5], 72.7%; in assay [6] it was 30.1%. Moreover, the growth in assay [7] is 83.5%; in assay [8] it was 27.4%.
As to `Nc1ncnc2c1c(-c1ccc(Oc3ccccc3)cc1)nn2CC1SSCC1O` (stereo not given), the growth in assay [1] was 7.22% (active); in assay [2], 82%; in assay [3] it was -0.185% (active); in assay [4], 78.7%; in assay [5] it was 16%; in assay [6] it was 43.8%. In addition, the results for the growth in assay [7] and in assay [8] were 80.4% and 46.5%, respectively.
For `O=C(Nc1ccccc1O)c1ccccc1Nc1ccnc(C(F)(F)F)c1`, the growth was 88.4% in assay [1]; 112% in assay [2]; 115% in assay [3]; 102% in assay [4]; 83.4% in assay [5]; 84.2% in assay [6]. Further, the growth in assay [7] was 107%; in assay [8], 102%.
As to `O=C(CN1CCN(c2cc3c(cc2F)c(=O)c(C(=O)O)cn3C2CC2)CC1)N/N=C/c1ccncc1`, the growth in assay [1] is 96.8%; in assay [2], 95.7%; in assay [3], 97.5%; in assay [4], 97.4%; in assay [5] it was 92.4%; in assay [6] it was 104%. Moreover, the growth in assay [7] is 110%; in assay [8], 101%.
